RECQ1 inh-1 = inhibitors of human RECQ1 DNA helicase | AID 2549 | 0.54% of 240,000 active | RECQ1 DNA unwinding, red fluorescence kinetic read | Potency, µM (doses to about 57.3 µM), inactives show top-dose activity, negative = inhibition, hits mostly inhibitors | P46063;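 further: potency means the concentration at half of the fitted maximal effect; plate controls were vehicle for no effect and no enzyme for full effect; nearly all actives have a fitted effect of over 30% in size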
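50 nM RECQ1T1 preincubated 15 min with compound in Tris pH 8.0 buffer with MgCl2, DTT, Tween-20 and 2.5 ug/ml poly(dI-dC); started with 200 nM TAMRA/BHQ-2 forked duplex and 2 mM ATP. Unwinding read as fluorescence (525/598 nm), two reads 2 h apart.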
BLM inh-1 = Bloom syndrome helicase (human) inhibition; recombinant BLM DNA unwinding, fluorescence dequenching; Potency, µM (top dose mostly 56.1 µM), for inactives: at the highest dose activity change, negative = inhibition, actives largely listed as inhibitors; 0.2% of 350,000 active;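 further: potency means the concentration at half of the fitted maximal effect; plate controls were vehicle for no effect and no enzyme for full effect; nearly all actives have a fitted effect of over 35% in size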
FEN1 inh-1 = human FEN1 inhibition; Recombinant FEN1 flap cleavage, fluorescence, 15 min; Potency, µM (doses to about 114 µM), without a hit: at the top dose activity change, negative = inhibition, actives largely listed as inhibitors; 0.35% of 390,000 active; further: potency means the concentration at half of the fitted maximal effect; on the % scale 0 is the no-effect control and ±100 the full control effect; nearly all actives have a fitted effect of over 65% in size
Target sequence (P39748 whole entry, looked up): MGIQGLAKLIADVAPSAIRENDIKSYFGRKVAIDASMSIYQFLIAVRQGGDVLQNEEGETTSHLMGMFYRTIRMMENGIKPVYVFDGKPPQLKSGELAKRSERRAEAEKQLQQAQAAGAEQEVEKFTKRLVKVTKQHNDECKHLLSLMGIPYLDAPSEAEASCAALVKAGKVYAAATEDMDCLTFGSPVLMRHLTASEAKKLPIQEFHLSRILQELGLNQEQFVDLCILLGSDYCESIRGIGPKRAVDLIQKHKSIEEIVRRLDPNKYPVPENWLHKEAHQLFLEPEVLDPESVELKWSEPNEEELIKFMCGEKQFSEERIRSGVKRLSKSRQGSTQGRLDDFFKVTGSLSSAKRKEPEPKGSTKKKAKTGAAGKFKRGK
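Enzyme 10 nM, 15 min RT preincubation with compound; start with substrate 50 nM final; reads at 0 and 15 min; qHTS titration, four-parameter Hill fit.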
PI5P4K alpha inh = inhibitors of human PI5P4K alpha; P48426; PI5P4Kalpha enzyme, ADP-Glo luminescence, 60 min; hits give low values; max response, %; 1.2% of 330,000 active; AID 652105; active means max response of -50% or lower; inconclusive means between -30% and -50%; inactive means -30% or higher; further: value at the top dose of about 77 µM; on the % scale 0 is the no-effect control and ±100 the full control effect
Target sequence (P48426 whole entry, looked up): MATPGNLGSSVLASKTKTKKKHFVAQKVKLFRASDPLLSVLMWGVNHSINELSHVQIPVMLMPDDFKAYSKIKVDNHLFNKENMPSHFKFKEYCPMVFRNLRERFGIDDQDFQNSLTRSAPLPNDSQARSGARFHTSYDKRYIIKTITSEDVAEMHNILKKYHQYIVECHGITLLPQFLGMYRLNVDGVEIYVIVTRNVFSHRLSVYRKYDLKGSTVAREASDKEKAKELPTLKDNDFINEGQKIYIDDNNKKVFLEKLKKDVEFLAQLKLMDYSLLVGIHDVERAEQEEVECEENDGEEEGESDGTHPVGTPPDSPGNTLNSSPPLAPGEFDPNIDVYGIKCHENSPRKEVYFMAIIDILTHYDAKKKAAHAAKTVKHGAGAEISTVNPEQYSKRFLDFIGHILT
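qHTS, 1536-well: enzyme/substrate mix, compound by pin tool, 5 microM ATP final; RT 60 min; ADP-Glo reagents 1 (45 min) then 2 (30 min); luminescence.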
APE1 inh = inhibitors of human APE1 endonuclease; P27695; recombinant APE1, TAMRA/BHQ-2 abasic DNA cleavage fluorescence; Potency, µM (doses to about 65.8 µM), inactives show at the highest dose activity change, negative = inhibition, actives largely listed as inhibitors; 0.35% of 350,000 active; AID 2517;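 further: potency means the concentration at half of the fitted maximal effect; plate controls were vehicle for no effect and reference inhibitor for full effect; nearly all actives have a fitted effect of over 55% in size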
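Enzyme (0.75 nM final) and test compound are incubated 15 min at room temperature before adding 50 nM quenched THF abasic-site duplex. Cleavage dequenches TAMRA, followed at 525/598 nm over three reads one minute apart.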
GCN5L2 inh-1 = inhibitors of human GCN5L2 histone acetyltransferase; Potency, µM (series often up to 58.9 µM), for inactives: at the highest dose activity change, negative = inhibition, actives largely listed as inhibitors; GCN5L2 HAT assay, ThioGlo1 CoA-SH fluorescence; 0.21% of 390,000 active; Q92830; further: potency means the concentration at half of the fitted maximal effect; on the % scale 0 is the no-effect control and ±100 the full control effect
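qHTS, 1536-well. 20nM enzyme, pH 7.5 HEPES/EDTA/Tween-20 buffer; 15 min compound preinc., RT. Start: 75uM H3(1-25), 70uM AcCoA, 50uM ThioGlo1. Read Ex340/Em540 at t=0 (autofluorescence flag) and t=20 min.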
BLM inh-2 = BLM (human) helicase inhibition, confirmation; shares compounds with BLM inh-1; BLM DNA unwinding, fluorescence quenching, biochemical; Potency, µM, for the others: max response, negative = inhibition, actives largely listed as inhibitors; 40% of 220 active;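 further: strand separation dequenches TAMRA so unwinding raises red fluorescence; potency means the concentration at half of the fitted maximal effect; series mostly up to about 69 µM; on the % scale 0 is the no-effect control and ±100 the full control effect; nearly all actives have a fitted effect of over 45% in size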
RECQ1 inh conf = confirmation of human RECQ1 helicase inhibitors; shares compounds with RECQ1 inh-1; RECQ1 helicase DNA unwinding, fluorescence; 28% of 610 active; Potency, µM (doses to about 229 µM), for the others: at the highest dose activity change, negative = inhibition, hits mostly inhibitors; further: potency means the concentration at half of the fitted maximal effect; on the % scale 0 is the no-effect control and ±100 the full control effect; nearly all actives have a fitted effect of over 45% in size
RECQ1 ADP FP = ADP displacement flagged in RECQ1 inhibitor counter-screen; ADP fluorescence polarization displacement counterscreen; 27% of 530 active; AID 2711; Potency, µM (doses to about 228 µM), inactives show at the highest dose activity change, negative = inhibition, most hits filed as inhibitors; shares compounds with RECQ1 inh-1; further: potency means the concentration at half of the fitted maximal effect; on the % scale 0 is the no-effect control and ±100 the full control effect; nearly all actives have a fitted effect of over 45% in size
RECQ1 inh-2 = RECQ1 helicase inhibition confirmed, round 2 | shares compounds with RECQ1 inh-1 | recombinant RECQ1 DNA unwinding, red fluorescence | Potency, µM (highest dose often 119 µM), for the others: at the highest dose activity, negative = inhibition, actives largely listed as inhibitors | 15% of 1,100 active; further: potency means the concentration at half of the fitted maximal effect; on the % scale 0 is the no-effect control and ±100 the full control effect; nearly all actives have a fitted effect of over 50% in size
GCN5L2 inh-2 = human KAT2A HAT inhibition, hit confirmation; shares compounds with GCN5L2 inh-1; GCN5L2 HAT, ThioGlo1 CoA fluorescence, 20 min; Potency, µM, actives largely listed as inhibitors; 70% of 140 active
FEN1 inh-2 = FEN1 inhibition, cherry-pick retest | 79% of 880 active | Potency, µM, actives largely listed as inhibitors | shares compounds with FEN1 inh-1 | FEN1 flap cleavage, TAMRA/BHQ2 fluorogenic DNA substrate; further: potency means the concentration at half of the fitted maximal effect; nearly all actives have a fitted effect of over 60% in size
ADP-Glo interf = counter-screen for PI5P4K inhibitors: ADP-Glo detection interference, no enzyme. ADP-Glo detection counter-screen, luciferase luminescence, no enzyme. 1,100 tested, under 10 active. Potency, µM (doses to about 76.9 µM), inactives show top-dose activity change, negative = inhibition, actives largely listed as inhibitors. shares compounds with PI5P4K alpha inh
Starred values were filed as active, the others as inactive; i = inactive; u = inconclusive; x = no result given; ! = a repeat was not active; [ ] = another dose, or the depositor's remark. Only some compounds are listed: those with a hit (about 1.5% of all), similar ones and a draw of the others. Unless noted, the call rests on the fitted dose curve; in most records, active means well fitted curve in the direction sought with a large enough effect; inconclusive means small, poorly fitted or top-dose-only effect, or another doubt; inactive means no such curve, though single readings can be large; an effect the other way counts as inactive or inconclusive.

SMILES	RECQ1 inh-1	BLM inh-1	FEN1 inh-1	PI5P4K alpha inh	APE1 inh	GCN5L2 inh-1	BLM inh-2	RECQ1 inh conf	RECQ1 inh-2	others
O=c1c(-c2cc(F)cc(F)c2)nc2cnc(N3CCNCC3)nc2n1Cc1ccc(F)cc1	u	35.5µM*	x	x	u	-21.5%	u	x	u
CC(C)N(c1ccc(C=O)cc1)C(C)C	x	x	-7.5%	x	x	x	x	x	x
Cc1nc2cc(-c3ccsc3-n3c(C)ccc3C)[nH]n2c(=O)c1Cl	2.82µM*	15.8µM*	u	u	u	u	u	39.8µM*	u	RECQ1 ADP FP=31.6µM*
Cc1[nH]c2ccccc2c1/C=N/NC(=O)c1cccc([N+](=O)[O-])c1	1.58µM*	-8.2%	u	8.3	-11.1%	-8.0%	u	u	x	RECQ1 ADP FP=41.2%[91.9 µM]
CN(CCC#N)C(=O)COC(=O)c1c2c(nc3ccccc13)/C(=C/c1ccco1)CC2	15.8µM*	14.1µM*	50.1µM*	-67.9*	14.1µM*	u	u	x	u	FEN1 inh-2=67.5*
CN(Cc1ccccc1)c1ccc(C=O)cc1	x	x	-8.4%	x	x	x	x	x	x
O=C(/C=C/c1ccc(Br)cc1)c1ccc(NC(=O)c2ccco2)cc1	3.98µM*	-17.6%	-14.2%	-18.7	17.2%	-2.6%	27.1µM*	u	u
CN(C)c1ccc(/C=C/c2ccnc3ccc(Br)cc23)cc1	x	x	-26.3%	x	x	x	x	x	x
O=C(NC(Cc1c[nH]c2ccccc12)C(=O)O)/C(=C/c1ccc(F)cc1)NC(=O)c1ccccc1 (stereo not drawn)	-2.9%	-3.9%	16.6%	1.0	0.2%	-12.0%	x	9.5%	x	RECQ1 ADP FP=-0.3%
Cc1noc(C)c1C(=O)OCC(=O)c1c[nH]c2ccccc12	i	-4.0%	-19.6%	-9.9	-1.4%	-1.9%	x	x	x
O=C(O)CSc1cc(C(=O)c2ccccc2O)cn2c(=O)c3c(-c4ccccc4)csc3nc12	-22.4%	28.2µM*	u	-53.3*	-8.0%	25.1µM*	u	x	x	GCN5L2 inh-2=25.7*
COc1ccc(Br)cc1CNc1ccc(O)cc1	28.2µM*	20µM*	-11.9%	-29.2	-9.3%	0.8%	-2.9%	x	-12.3%
CCNc1nc(NCC)n2c(SCC(=O)Nc3cc(OC)ccc3OC)nnc2n1	x	x	0.9%	0.9	-2.3%	-3.0%	x	x	x
COc1ccc(CC(=O)Nc2ccc(C(=O)Nc3ccccc3C(=O)O)cc2)cc1OC	-1.4%	-8.7%	7.0%	-19.6	0.9%	3.6%	x	14.9%	x	RECQ1 ADP FP=-11.9%
O=C(N/N=C/c1cccc(F)c1)c1cc(-c2ccco2)nc2ccccc12	22.4µM*	11.2µM*	u	-88.2*	4.47µM*	u	5.76µM*	28.2µM*	x	RECQ1 ADP FP=u
O=C(O)C1Nc2c(O)cccc2C2C=CCC12 (stereo not drawn)	3.98µM*	4.47µM*	39.8µM*	-81.3*	3.55µM*	-1.8%	5.41µM*	u	x
Cc1cc(-c2nc3c4c5c(sc4[nH]c(=O)n3n2)CCC5)c(C)o1	12.6µM*	14.1µM*	u	-59.1*	u	u	11.5µM*	17.8µM*	u	RECQ1 ADP FP=u;ADP-Glo interf=-5.9%
COc1ccccc1CNC(=O)COC(=O)c1cc(-c2ccco2)nc2ccccc12	u	11.2µM*	50.1µM*	x	11.2µM*	-28.8%	18.2µM*	x	u
CCc1ccc(S(=O)(=O)/N=C2\C=CC(=O)c3ccccc32)cc1	-29.6%	-27.1%	x	x	14.9%	-6.1%	x	x	x
CCn1c(-c2ccc(C)cc2)n[nH]c1=S	-5.3%	-0.5%	-3.4%	-1.9	0.7%	-2.6%	x	x	x
CCOc1ccccc1CNc1ccc(O)cc1	20µM*	28.2µM*	-9.7%	u	-19.3%	-3.9%	-9.2%	9.9%[114 µM]	1.3%	RECQ1 ADP FP=56.2µM*
Oc1ccc(NCc2ccccc2OCc2ccccc2F)cc1	-10.0%	28.2µM*!	u	-22.5	u	-8.0%	u	x	x	FEN1 inh-2=u
C=CC(C1=CC(=O)C(OC)=C(OC)C1=O)c1ccccc1 (stereo not drawn)	-4.0%	-3.0%	x	x	-1.5%	-24.7%	x	x	x
CC1(C)CC(=O)/C(=C(\O)CCCN2C(=O)c3ccccc3C2=O)C(=NCC(=O)O)C1	i	0.0%	-7.6%	-0.3	15.5%	-2.7%	x	-2.2%	x	RECQ1 ADP FP=1.5%
Cc1ccc(SCC(=O)c2ccc(CC(=O)O)s2)cc1	25.1µM*	25.1µM*	-3.4%	u	-12.1%	-22.7%	u	x	6.5%
Cc1c2oc3c(C)ccc(C(=O)N[C@@H]4C(=O)N[C@H](C(C)C)C(=O)N5CCC[C@H]5C(=O)N(C)CC(=O)N(C)[C@@H](C(C)C)C(=O)O[C@@H]4C)c3nc-2c(C(=O)N[C@@H]2C(=O)N[C@H](C(C)C)C(=O)N3CCC[C@H]3C(=O)N(C)CC(=O)N(C)[C@@H](C(C)C)C(=O)O[C@@H]2C)c(N)c1=O	3.55µM*	u	x	x	12.6µM*!	-5.8%	u	1.41µM*	x

Bioassay records from PubChem.
